# Test results reported in PubChem BioAssay (NCATS).
# Results filed as inconclusive are left out. Unmarked numbers belong to inactive results. The call rests on the fitted dose curve; in most records, active means well fitted cell-killing curve with a large enough effect; inconclusive means small, poorly fitted or top-dose-only effect; inactive means flat fitted curve, though single readings scatter.
# Assay: Cell Viability - LYMP2-023 (AID 975);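 further: cellular ATP measured by luciferase luminescence as viability proxy; cells exposed to compound for 24 hours at 37 °C; plate controls were DMSO only for no effect and 92 µM tetraoctylammonium bromide control for full effect; nearly all actives have a fitted effect of over 55% in size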
# Details: LYMP2-023 lymphoblastoid cell viability; series mostly up to 92.2 µM; activity change, negative = cytotoxicity: at the top concentration
# Outline: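 Intracellular ATP, read by CellTiter-Glo luminescence, reports viability after 24 hr compound exposure at 37 C. 2500 lymphoblastoid cells/well (LYMP2-023) seeded 5 hr beforehand; Hill fits give AC50; positive control tetraoctylammonium bromide.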
row,SMILES,"activity change, negative = cytotoxicity [%]"
1,CC(C#N)CCC#N (configuration not stated),-2.26
2,Nc1cccc(Cl)c1,1.01
3,ClCc1ccccc1,0.522
4,CCC/C=N/O,-0.397
5,O=S(=O)(Cl)c1ccccc1,3.11
6,C=CCOCC1CO1 (configuration not stated),-3.61
7,c1ccoc1,-2.72
8,Clc1ccccc1,0.78
9,ClC(Cl)(Cl)C(Cl)(Cl)Cl,-0.267
10,CCOC(=O)C1OC1(C)c1ccccc1 (configuration not stated),1.29
11,C/C=C/CC#N,-0.363
12,ClC(Cl)C(Cl)Cl,-4.52
13,Brc1cccc(-c2ccccc2)c1,-0.995
14,C=CCO,-8.31
15,OCCCCO,-4.35
16,Nn1cnnc1,-2.81

row,SMILES,"activity change, negative = cytotoxicity [%]"
1,Cc1ccccc1[N+](=O)[O-],-2.37
2,CCCCOC(=O)c1ccccc1N,-0.773
3,Clc1cc(Cl)c(Cl)c(Cl)c1,0.223
4,Cc1ccc(N)c(C)c1,-0.279
5,C1CC2OC2CC1C1CO1 (configuration not stated),3.81
6,CN(C)C(=O)Cl,0.826
7,CC(=O)NNc1ccccc1,-1.68
8,Cc1ccc(N=C=O)cc1N=C=O,-14.5
9,O=C(Cl)OCc1ccccc1,-3.11
10,C=CC(=O)OC,0.804
11,CCN(CC)N=O,1.25
12,OCC(Cl)CCl (configuration not stated),-3.96
13,CC(C)CON=O,1.75
14,CC(C)(Cl)[N+](=O)[O-],6.51
15,C[N+](=O)[O-],-0.986
16,ClCC(Br)CBr (configuration not stated),-4.79
